The text below walks through data of PubChem BioAssay (NCATS).

SMILES strings stand for the structures. Results filed as inconclusive are left out. Unmarked numbers belong to inactive results. Activity calls are given as the source filed them. Calls come from the whole dose curve; as a rule, active = well fitted curve in the direction sought with a large enough effect; inconclusive = small, poorly fitted or top-dose-only effect, or another doubt; inactive = no such curve, though single readings can be large; an effect the other way counts as inactive or inconclusive.

Assay [1] deals with N-terminal Xaa-Pro-Lys N-methyltransferase 1 (Homo sapiens) (UniProt Q9BV86). The experiment in a line: Confirmatory qHTS for Inhibitors of N-terminal methyltransferase 1 (NTMT1): MTaseGlo Assay (AID 1645874). Note: nearly all actives have a fitted effect of over 65% in size. Note: potency is the fitted concentration of half-maximal effect. The essentials:
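Room-temperature NTMT1 reaction, 30 min, with 100 uM SAM and 1 uM SPKRIA substrate; enzyme 125 nM. Read-out: MTase-Glo luminescence, normalized to no-enzyme and DMSO controls.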
For orientation: In qHTS, concentration-response curves come from the screen itself.

Assay [2] deals with Zika virus NS2B-NS3 protease (linked construct). The experiment in a line: Confirmatory screen NINDS AMC qHTS for Zika virus inhibitors (AID 1347152). Note: potency is the fitted concentration of half-maximal effect; nearly all actives have a fitted effect of over 70% in size. Put shortly:
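Linked NS2B-NS3 protease, 1 nM, in 10 mM Tris-HCl pH 8.0, 0.01% Tween 20; compounds preincubated 15 min at room temperature. Nle-KRR-AMC 10 microM (Km 18.3 µM); 15-min fluorescence change (340/450 nm) fitted to 4-parameter Hill.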

The test system of assay [3] is Zika virus NS2B-NS3 protease (unlinked complex). The experiment in a line: Confirmatory screen GU AMC qHTS for Zika virus inhibitors (AID 1347153). Note: potency is the fitted concentration of half-maximal effect; nearly all actives have a fitted effect of over 70% in size. The essentials:
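Unlinked enzyme 25 nM, Tris pH 8.0/0.01% Tween 20; cpd 15 min RT, dark; + AMC substrate 10 µM (Km 18.3 µM); 340/450 nm read at t0 and 15 min; % inhibition → 4-param fit.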

Assay [4] deals with Zika virus NS2B-NS3 protease (linked). Briefly: 384 well plate NINDS AMC confirmatory qHTS for Zika virus inhibitors (AID 1347163). Note: potency is the fitted concentration of half-maximal effect; nearly all actives have a fitted effect of over 50% in size. The essentials: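 Enzyme (5, 30 or 60 nM final) first met test compounds for ~15 min. The AMC-tagged peptide Ac-VKTGKR-AMC followed at 30 microM. Fluorescence was then recorded at 25 min and scaled against no-enzyme and no-inhibitor wells.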
The nature of assay [5]: qHTS Assay for Identifying Gametocytocidal Compounds (AID 743244).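 For max response: % is set by controls: 0 for no effect and ±100 for the full control effect; actives lower the fluorescent signal which means gametocytes are killed.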 Note: potency is the fitted concentration of half-maximal effect. To be noted: P. falciparum 3D7 stage III-V gametocytes, alamarBlue, 72 h; max response: hits give low values. The essentials: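 A resazurin-based viability read-out was applied to mature P. falciparum gametocytes: 72 h compound treatment, then 24 h dye incubation, with falling fluorescence signalling gametocytocidal effect.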

Assay [6] can be described thus: NCATS anti-infectives library activity on HEK293 viability as a counter-qHTS vs the C. elegans viability qHTS (AID 1745854). Note: % is set by controls: 0 for no effect and ±100 for the full control effect. Put shortly: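 CellTiter-Glo luminescence, read on a CCD imager, scored viability of HEK293 cells after 24 hr compound exposure at 37C. Library tested in several concentrations, 1:5 steps, up to 41.7 uM; digitonin served as control.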
The target of another assay is Furin (Homo sapiens) (UniProt P09958). Briefly: Furin counterscreen qHTS for Zika virus inhibitors (AID 1347149). Note: potency is the fitted concentration of half-maximal effect; nearly all actives have a fitted effect of over 70% in size. The essentials: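 Counterscreen measures cleavage of 2 microM BOC-RVRR-AMC, below its ~15 microM Km, by 5 nM full-length human furin at pH 7.0 after a 15-min compound preincubation. Inhibition derives from the 15-min fluorescence increase at 37C.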
A general note: Counterscreens check selectivity or assay interference.

The nature of assay [7]: Tertiary RLuc qRT-PCR qHTS assay for Zika virus inhibitors (AID 1347169). Note: nearly all actives have a fitted effect of over 55% in size. Note: potency is the fitted concentration of half-maximal effect. Put shortly: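 Vero cells (1,000/well) infected with recombinant ZIKV-RLuc (Cambodian) at MOI 1-2 after compound addition, 48-72 hrs at 37 degrees C. Live-cell Renilla luciferase substrate added; luminescence read after 1-1.5 hrs.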
Assay [8] is described as follows: Primary qHTS for inhibitors of La Crosse Virus (LACV) - induced cell death in SH-SY5Y cells (AID 1508616).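 Note: top concentration of the series differs between compounds; 0% = infected DMSO wells and 100% = uninfected DMSO wells; higher means more rescue of cells from virus-induced death.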 Put shortly: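 Cytopathicity rescue screen: compounds pinned onto SH-SY5Y cells, which are then infected with LACV (MOI 0.01) and held 6 days at 37C. Percent activity is scaled between infected DMSO control and uninfected DMSO control.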
The nature of assay [9]: Primary qHTS for small molecule stabilizers of the endoplasmic reticulum resident proteome: Secreted ER Calcium Modulated Protein (SERCaMP) assay (AID 1508630). Note: % is set by controls: 0 for no effect and ±100 for the full control effect. The essentials:
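The SH-SY5Y reporter protocol was run at 3 concentrations up to 38.3 uM (primary) or 11 concentrations (follow-up): 16 h compound, 100 nM thapsigargin for 4 h, then extracellular luciferase luminescence.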

The nature of assay [10]: P-glycoprotein substrates identified in KB-3-1 adenocarcinoma cell line, qHTS therapeutic library screen (AID 1346986).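 Note: potency is the fitted concentration of half-maximal effect; potency is for cytotoxicity meaning loss of cell viability; nearly all actives have a fitted effect of over 60% in size.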 Put shortly:
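Dose-response cytotoxicity, KB-3-1 vs P-gp-high KB-8-5-11, no colchicine in assay medium. Read: CellTiter-Glo at 72 h.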

Assay [11] in a line: Drug repurposing screens with cells derived from glioblastoma tumor samples (AID 1345199). Note: % is set by controls: 0 for no effect and ±100 for the full control effect; nearly all actives have a fitted effect of over 40% in size. The conditions noted are these: GBM patient neurospheres viability, ATP luminescence, 48 h. Put shortly: (§1)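 Primary testing used CD133+ neurospheres from four GBM patients, seven concentrations, 48 h exposure and ATP-based viability; confirmation added three slower-growing patient lines.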

Another assay has as its system astro. The assay is described as above. The conditions noted are these: viability, ATP luminescence, 48 h; series mostly up to 45.9 µM. Put shortly:
as §1

Chain of N-terminal Xaa-Pro-Lys N-methyltransferase 1 (Homo sapiens) (Q9BV86 whole entry, looked up): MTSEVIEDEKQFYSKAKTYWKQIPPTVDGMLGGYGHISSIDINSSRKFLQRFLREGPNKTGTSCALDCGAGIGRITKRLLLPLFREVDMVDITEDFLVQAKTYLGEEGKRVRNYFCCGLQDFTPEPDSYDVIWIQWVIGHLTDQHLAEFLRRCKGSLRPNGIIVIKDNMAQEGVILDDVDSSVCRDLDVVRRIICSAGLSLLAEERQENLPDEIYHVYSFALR
Chain of Furin (Homo sapiens) (P09958 whole entry, looked up): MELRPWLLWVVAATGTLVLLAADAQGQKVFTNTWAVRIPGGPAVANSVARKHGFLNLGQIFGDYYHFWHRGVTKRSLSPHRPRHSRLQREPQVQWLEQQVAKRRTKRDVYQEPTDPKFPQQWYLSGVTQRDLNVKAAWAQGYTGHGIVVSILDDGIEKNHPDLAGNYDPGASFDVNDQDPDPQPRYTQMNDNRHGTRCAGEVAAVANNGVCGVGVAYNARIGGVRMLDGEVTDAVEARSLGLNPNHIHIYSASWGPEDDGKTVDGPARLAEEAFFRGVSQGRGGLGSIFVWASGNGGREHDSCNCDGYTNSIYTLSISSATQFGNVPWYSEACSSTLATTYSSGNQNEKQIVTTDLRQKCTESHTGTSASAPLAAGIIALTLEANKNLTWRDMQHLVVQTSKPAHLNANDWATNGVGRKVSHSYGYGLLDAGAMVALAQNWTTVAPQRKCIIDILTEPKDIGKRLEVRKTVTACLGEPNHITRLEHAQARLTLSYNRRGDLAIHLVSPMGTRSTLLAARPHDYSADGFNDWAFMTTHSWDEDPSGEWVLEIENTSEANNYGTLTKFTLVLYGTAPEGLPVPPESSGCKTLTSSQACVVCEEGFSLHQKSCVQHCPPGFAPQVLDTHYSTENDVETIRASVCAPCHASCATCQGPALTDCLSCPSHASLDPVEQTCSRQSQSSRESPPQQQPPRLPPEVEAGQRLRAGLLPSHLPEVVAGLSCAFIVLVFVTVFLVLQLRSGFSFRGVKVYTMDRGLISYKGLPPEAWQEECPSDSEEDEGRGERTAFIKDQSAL

For `Cc1cc(CS(=O)(=O)c2ccccc2)cc(OCc2ccc(CN3CCC[C@@H]3CO)cc2)c1`, in assay [1], the Potency result was “inactive”.

For the compound `CN(CC(=O)N(Cc1ccc(C2CCCCC2)cc1)c1ccc(C(=O)O)cc1)S(=O)(=O)c1c(F)c(F)c(F)c(F)c1F`, the figures for the Potency in assay [2], in assay [3] and in assay [4] were 19.7 µM (active), 22.1 µM (active) and 50.1 µM (active), respectively.

`N#C[C@@H]1C[C@@H]2C[C@@H]2N1C(=O)[C@@H](N)C12CC3CC(CC(O)(C3)C1)C2`: the max response in [5] is -8.8%. Further, the outcome in assay [6] was inactive.

Turning to `CS(=O)(=O)c1ccc(-c2cn3ccccc3n2)cc1`, the Potency with Furin (Homo sapiens) is 5.39 µM (active); in [2] it was 21.5 µM (active); in assay [3], 24.1 µM (active); in assay [1] it was 9.55 µM (active). For the same compound, the Potency result in [7] and in assay [9] was “inactive” in each case. The compound was called inactive in assay [8].

For `COCCNCc1ccc(-c2cc3nccc(Oc4ccc(NC(=S)NC(=O)Cc5ccc(F)cc5)cc4F)c3s2)nc1`, the Potency in [10] is 23.1 µM (active).

As for `COc1cc(N2CCN(C(C)=O)CC2)ccc1Nc1ncc(Cl)c(Nc2ccc(N3CCN(C(C)=O)CC3)cc2OC)n1`, the results for the Potency in assay [10] and in assay [1] were 14.6 µM (active) and 49.4 µM (active), respectively.

On to `Cc1ccn(-c2cc(Cl)ccc2[C@@H](Oc2cc(-c3ccc(C[C@H](N)C(=O)O)cc3)nc(N)n2)C(F)(F)F)n1`, for which the Potency in assay [7] was 20.8 µM (active).

For the compound `CCNC(=O)[C@@H]1CCCN1C(=O)[C@H](CCCN=C(N)N)NC(=O)[C@H](CC(C)C)NC(=O)[C@@H](CC(C)C)NC(=O)[C@H](Cc1ccc(O)cc1)NC(=O)[C@H](CO)NC(=O)[C@H](Cc1c[nH]c2ccccc12)NC(=O)[C@H](Cc1cnc[nH]1)NC(=O)[C@@H]1CCC(=O)N1`, the max response in assay [5] was 2.85%. Also, the activity, negative = cell killing is -5.52% in assay [11] (at 45.9 µM (top of the series), tumour line B); 4.71% in [11] (at 45.9 µM (top of the series), tumour line D); -26.4% in assay [11] (at 46 µM (top of the series), tumour line A); 1.53% in assay [11] (at 46.1 µM (top of the series), tumour line C). The Potency entry in the assay with astro was “inactive”.

On to `Nc1ccc(N)c([N+](=O)[O-])c1`, for which, in assay [5], the Potency was 39.8 µM (active). For the same compound, the call in assay [8] was inactive. For the same compound, in assay [11] (at 91.6 µM (top of the series), tumour line D), the activity, negative = cell killing is -23.5%. In addition, the Potency result with astro was “inactive”.
